# Only a selection was taken, and hits are over-represented in it overall.
# CD40 NFkB inh = CD40 pathway inhibition in BL2 cells. BL2 NF-kB luciferase reporter, CD40L-induced, 4 h. inhibition, % at 10 µM. hit rate 0.94% among 83,000. AID 1053188;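 active means mean inhibition of at least 50% with a set share of replicates also reaching that level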
# Numbers stand for hits; n = inactive; ! = a repeat was not active; [ ] = another dose, or the depositor's remark.
SMILES,CD40 NFkB inh
C/C=C/c1ccc(C2[C@@H]3CN(Cc4cccnc4)C[C@H]2N3)cc1 (some centres not stated),n
C=CCN1[C@@H]2CN(C(C)=O)C[C@H]1C2c1ccc(Br)cc1 (some centres not stated),n
CCN(CC)C(=O)c1ccc(NC(=O)Nc2ccccc2F)cc1,83.5
CC1=CC2OC3CC4OC(=O)C=CC=CC(=O)OCCC(C)C(O)C(=O)OCC2(CC1O)C4(C)C31CO1 (configuration not stated),102.6
CS(=O)(=O)N1C[C@@H]2N[C@H](C1)C2c1ccc(Br)cc1 (some centres not stated),n
C[C@]12CC[C@@H](O)C[C@@H]1CC[C@@H]1[C@@H]2CC[C@]2(C)C(=O)CC[C@@H]12,n
C=CCN1CCC23c4c5ccc(O)c4OC2C(=O)CCC3(O)C1C5 (configuration not stated),n
C[C@]12CC[C@H](O)C[C@H]1CC[C@@H]1[C@@H]2CC[C@]2(C)[C@@H](c3ccc(=O)oc3)CC[C@]12O,58.2[25 µM]
COC(=O)[C@H]1[C@H](CO)[C@H]2Cn3c(ccc(-c4cccc(F)c4)c3=O)[C@@H]1N2C(=O)CC1CC1,n
CC(=O)C1CCC2C3CCC4CC(O)CCC4(C)C3CCC12C#N (configuration not stated),n
CN1[C@@H]2CN(S(C)(=O)=O)C[C@H]1C2c1ccc(Br)cc1 (some centres not stated),27.8!
CC(C)NC(=O)N1C[C@@H]2C(c3ccccc3)[C@H](C1)N2C (some centres not stated),n
O=C(Cc1ccccn1)N1CCCCN2[C@@H](CO)[C@@H](c3ccc(-c4ccccc4F)cc3)[C@@H]2C1,n
CCN(CC)C(=O)c1ccc(NC(=O)c2cccc(S(=O)(=O)N3CCN(Cc4ccccc4)CC3)c2)cc1,n
Oc1ccc2c3c1OC1c4[nH]c5ccccc5c4CC4(O)C(C2)N(CC2CC2)CCC314 (configuration not stated),n
CC(=O)OC1CC2(O)C3CCC4CC(O)CCC4(C)C3CCC2(C)C1C1=CC(=O)OC1 (configuration not stated),75.0
COC(=O)[C@@H]1[C@@H](CO)[C@@H]2Cn3c(ccc(-c4ccccc4)c3=O)[C@H]1N2S(=O)(=O)c1ccccc1C,n
CC=Cc1ccc2n(c1=O)C[C@H]1[C@H](CO)[C@@H](C(=O)N(C)C)[C@@H]2N1C (mixture of isomers),n
CCN1CCC2(CC1)NC(=O)c1ccccc1O2,n
O=C(O)[C@@H]1[C@@H](CO)[C@@H]2Cn3c(ccc(-c4ccc(F)cc4)c3=O)[C@H]1N2CC1CCCCC1,n
CS(=O)(=O)N1C[C@@H]2N[C@H](C1)C2c1ccccc1 (some centres not stated),n
C[C@]12CC[C@H]3[C@@H](CCC4=CC(=O)CC[C@@]43C)[C@@H]1CC[C@H]2O,n
CC(=NNC(=S)N1CC2CCC(CC2)C1)c1nccs1,66.2
O=C1CNC[C@H]2[C@@H](c3ccc(Br)cc3)[C@H](CO)N12,n
O=C(Nc1cccc(Cl)c1)OC1CN2CCC1CC2 (configuration not stated),n
SMILES,CD40 NFkB inh
O=[N+]([O-])c1ccc(N2CCCCC2)c2ncccc12,n
O=C1CNC[C@@H]2[C@H](c3ccc(Br)cc3)[C@H](CO)N12,n
COc1ccc(C#Cc2ccc([C@H]3[C@@H](CO)N4CCCCN(C(=O)Cc5ccccc5)C[C@H]34)cc2)cc1,n
N#Cc1ccc(-c2ccc([C@H]3[C@@H](CO)N4CCCCN(C(=O)Cc5ccccc5)C[C@@H]34)cc2)cc1,n
Cc1ccc(OC(=O)N(C)C[C@@H]2OCc3ccccc3-c3c(n(C)c4ccccc34)C(=O)N([C@H](C)CO)C[C@@H]2C)cc1,n
C[C@]12CCC3C(CC[C@H]4C[C@@H](O)CC[C@]34C)C1C[C@@H](O)[C@@H]2O (some centres not stated),n
COC(=O)[C@@H]1[C@@H](CO)[C@@H]2Cn3c(cccc3=O)[C@@H]2N1CC1CC1,n
N#CC(C#N)=NNc1cccc(Cl)c1,75.2[25 µM]
O=C(Cc1ccncc1)N1CCCCN2[C@H](CO)[C@@H](c3ccc(C#Cc4ccccc4F)cc3)[C@@H]2C1,n
Clc1ccc(C2=CCCC3CCC2N3)cn1 (configuration not stated),n
O=C(Cc1ccccc1)N1CC2(C1)[C@H](c1ccccc1)[C@H](CO)N2Cc1cccc(Cl)c1,n
O=[N+]([O-])c1ccc(N2CC2)c([N+](=O)[O-])c1,n
CCN(CC)C(=O)c1ccc(NC(=O)c2ccc(N3CCCC3=O)cc2)cc1,n
COc1ccc(OC(=O)N(C)C[C@H]2OCc3ccccc3-c3c(n(C)c4ccccc34)C(=O)N([C@H](C)CO)C[C@@H]2C)cc1,n
C=CCN1[C@@H]2CN(CC(F)(F)F)C[C@H]1C2c1ccc(Br)cc1 (some centres not stated),n
O=[N+]([O-])c1ccc(N2CCOCC2)c2c1no[n+]2[O-],86.0

# Screening data as filed in PubChem BioAssay.
